Compound activity deposited in PubChem BioAssay by National Center for Advancing Translational Sciences (NCATS).
A selection: hits, their analogues and other compounds. The true share with any hit is near 21%.
Pf growth 48h: Primary qHTS for delayed death inhibitors of the malarial parasite plastid, 48 hour incubation; P. falciparum luciferase growth in erythrocytes, 48 h; Potency, µM (series often up to 28.7 µM), usual class: inhibitors; hit rate 5.9% among 310,000
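Compounds are pin-transferred into medium, infected erythrocytes (2% hematocrit, 0.1% parasitemia final) are added, and plates sit one parasite generation at 37 C in 5% CO2. Detection reagent is then added and luminescence measured.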
Cycloheximide cs: Cycloheximide Counterscreen for Small Molecule Inhibitors of Shiga Toxin | hit rate 12% among 300,000 | cell reporter, cycloheximide protein synthesis inhibition counterscreen | max response, %; in the data active = max response mostly above about 13%, no sharp cut-off; inactive = mostly below about 14%; also: read at 38.3 µM for the half of the compounds with a filed dose
Shiga toxin inh: A qHTS for Small Molecule Inhibitors of Shiga Toxin; inhibition, % at 38.7 µM; Vero cells, Shiga toxin protein synthesis inhibition reporter; AID 2315, 2010; hit rate 9.2% among 290,000; in the data active = inhibition mostly above about 28%, no sharp cut-off; inactive = mostly below about 43%
Pf growth 96h: Primary qHTS for delayed death inhibitors of the malarial parasite plastid, 96 hour incubation | AID 504834, 2011 | hit rate 6.9% among 320,000 | Potency, µM (series often up to 28.7 µM), most hits filed as inhibitors | P. falciparum luciferase reporter growth, 96 h
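Compounds incubated with erythrocytes infected by luciferase-expressing P. falciparum (2% hematocrit, 0.05% parasitemia final) for 96 hours, 37 C in 5% CO2. Growth inhibition scored as decreased luciferase luminescence.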
HCV inh: qHTS Assay for Inhibitors of Hepatitis C Virus (HCV); Potency, µM (titrated, usually from 41.8 µM), actives largely listed as inhibitors; Huh7.5.1 HCVcc-Cre infection, luciferase reporter, 44 h; hit rate 3.4% among 340,000; AID 651820, 2012
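A cell-based infection assay in which seeded cells (1,000 per well) receive test compound after 4 h, are inoculated with HCVcc-Cre at approximately 0.5 moi, and are incubated 44 h before luminescence detection.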
HCMV inh: qHTS Assay for inhibitors of the human cytomegalovirus (HCMV); activity change, negative = inhibition, % at 57.5 µM; HFF cells, HCMV-luciferase reporter, 72 h; hits give low values; hit rate 4.5% among 410,000; in the data active = activity change below about -60%; inconclusive = no clear call, values can overlap the other calls; inactive = above about -39%
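Steps: HFFs plated, 16 h 37C; compounds added; HCMV-luciferase added to MOI 1 PFU/cell; 72 h 37C; OneGlo reagent, 5 min room temperature; luminescence read, normalized to controls.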
A number is an active result; - = inactive; ? = inconclusive; . = no result shown; [ ] = remark or other dose. Unless noted, calls follow the shape of the dose curve; as a rule, active = well fitted inhibition curve with a large enough effect; inconclusive = small, poorly fitted or top-dose-only effect, or another doubt; inactive = no such curve, though single readings can be large or run the other way.

SMILES	Pf growth 48h	Cycloheximide cs	Shiga toxin inh	Pf growth 96h	HCV inh	HCMV inh
COc1ccc(CCC(=O)NNC(=O)c2cccs2)cc1	-	.	.	-	-	-
CC1=C(C(=O)Nc2ccccc2)C(c2ccco2)C(C#N)=C(SCC(=O)OC(C)C)N1 (stereo not drawn)	2.3µM	-	-	7.4µM	-	.
COc1ccc(NC(=O)Nc2ccccn2)cc1OC	-	34	62	-	-	?
CCCC(CCC)=NNC(=O)c1ccccc1F	-	-	-	-	-	-
CCN(CC)Cc1c(C)[nH]c2ccc(NC(C)=O)cc2c1=O	.	.	.	.	.	-
COc1ccc(S(=O)(=O)CCC(=O)NCCc2ccc(S(N)(=O)=O)cc2)cc1	-	-	-	9.3µM	-	?
CCCN1Cc2cccc(C(=O)Nc3ccc(-c4nc5ccccc5[nH]4)cc3)c2C1=O	2.3µM	18	-	-	?	?
COc1ccc(CC(NC(C)=O)C(=O)NC2CCN(c3nnnn3-c3ccccc3)CC2)cc1OC (stereo not drawn)	-	-	-	?	.	.
COc1ccc(N2CCN(CCCNC(=O)CN3C(=O)COc4ccccc43)CC2)cc1	?	-	-	-	-	-
Cc1cc(C)cc(OCCSc2nc3ccc(NC(=O)COc4ccccc4)cc3s2)c1	.	.	.	.	.	-
O=[N+]([O-])c1cc(/C=N\Nc2ccccn2)ccc1Cl	-	-	-	7.4µM	?	-
COC(=O)c1ccc(Cl)cc1NC(=O)Nc1nnc(N2CCCC2)s1	.	.	.	.	.	-
CC1CCCN(CCCOc2ccc(Br)cc2Cl)C1 (stereo not drawn)	?	22	41	?	?	-
CC1=Nc2cc(C(=O)NC3CCCC3)ccc2Sc2ccc(Cl)cc21	.	.	.	.	.	-72.0
Cc1ccccc1OCCNC(=O)/C=C/c1ccccc1	-	-	24	-	-	?
CCCCNC(=O)C(c1ccc(OCC(=O)OC)c(C(=O)OC)c1)N(CCc1ccccc1)C(=O)CCCCCN1C(=O)NC(c2ccc(-c3ccccc3)cc2)C(C(=O)OCc2ccccc2)=C1C (stereo not drawn)	1.9µM	-	-	2.1µM	.	.
Cc1ccc(NC(=O)C2CCN(C(=O)c3cnn(-c4ccccc4)c3-n3cccc3)CC2)cc1	.	.	.	.	.	-
COCCC(C(=O)Oc1c(C(C)(C)C)cc(C)cc1C(C)(C)C)c1ccccc1 (stereo not drawn)	8.3µM	.	.	5.2µM	-	-
COc1ccc(-c2noc(-c3ccccc3NC(=O)c3cc(OC)c(OC)c(OC)c3)n2)cc1	.	.	.	.	.	-
Cc1cccc(NC(=O)C[n+]2cccc(C)c2)c1	?	-	.	0.657µM	-	-
COc1ccc2ccccc2c1CNCCc1ccccc1	10µM	-	-	-	?	-
COc1cccc(/C=N/Nc2nnc3c(n2)[nH]c2ccccc23)c1OC	-	36	50	-	-	-
CCc1ccccc1NC(=O)Cn1cc(C(=O)c2ccc(Cl)cc2)c(=O)c2ccc(C)nc21	.	.	.	.	.	-
COc1ccccc1CNc1nc(-c2ccco2)nn1S(C)(=O)=O	.	.	.	.	.	-
Cc1[nH]n(S(=O)(=O)c2ccccc2)c(=O)c1N=Nc1cccc(Cl)c1	-	-	-	-	-	-
SMILES	Pf growth 48h	Cycloheximide cs	Shiga toxin inh	Pf growth 96h	HCV inh	HCMV inh
Cc1ccc2[nH]c3c(=O)n(CC(=O)N4CCN(c5ccccc5F)CC4)ncc3c2c1	.	.	.	.	.	-
C=CCCN(C1CCCC1)S(=O)(=O)c1ccccc1Br	?	-	-	15µM	-	-
O=C1CCC[C@H]2[C@@H](Cc3ccccc3)[C@H](N(Cc3ccccc3)Cc3ccccc3)CC[C@]23CCCN13	.	.	.	.	.	-
COC(=O)C1=C(c2ccc(F)cc2OCc2ccccc2)C[C@@H]2CC[C@H]1N2C(=O)NCc1cccc(C(F)(F)F)c1	4.7µM	.	.	?	?	-
COc1ccccc1C(=O)Nc1ccccn1	-	36	60	?	-	-
CCOC(=O)c1cc2[nH]c3ccccc3c2[n+](-c2ccc([N+](=O)[O-])cc2)c1N	3.7µM	-	-	?	-	-91
NC(=S)n1[nH]c(-c2ccc([N+](=O)[O-])cc2)c(N=Nc2cccc(Cl)c2)c1=O	?	-	-	-	13µM	-101
CC(C)Sc1ccc(C(=O)Nc2ccc(F)cc2F)cn1	-	48	50	-	-	-
COc1ccc(S(=O)(=O)NC(CC(=O)NCCc2ccc(OC)c(OC)c2)C(C)C)cc1 (stereo not drawn)	-	-	-	-	-	-
COc1ccc(N(Cc2cc3ccccc3[nH]c2=O)S(=O)(=O)c2ccccc2)cc1	?	-	-	-	?	?
COC(=O)c1ccc(COC(=O)C2CCN(S(=O)(=O)c3ccc(C)c(C)c3)CC2)o1	-	.	.	-	-	.
O=[N+]([O-])c1ncccc1Oc1nc(-c2cccnc2)nc2ccccc12	?	-	-	-	?	?
COc1ccccc1C(=O)OCC(=O)Nc1cc(S(=O)(=O)N2CCOCC2)ccc1N1CCCC1	-	-	-	-	-	-
CCOC(=O)C1CCCN(Cc2ccc(OCc3ccccc3)c(OC)c2)C1 (stereo not drawn)	-	18	.	13µM	-	-
CCN(CC)CCNc1cc(C)nc2c1C(=O)C(=O)C=C2N1CCCCC1	?	-	-	-	?	-98
COc1ccccc1N1CCN(S(=O)(=O)c2ccc(-c3ccc(=O)[nH]n3)o2)CC1	?	-	-	?	-	-
O=C1C2C3C=CC(CC3)C2C(=O)N1c1ccc(Br)cc1 (stereo not drawn)	.	.	.	.	.	-
OC(C#CCN1CCCC1)(c1ccccc1)c1cccnc1 (stereo not drawn)	?	-	-	?	-	-
CN(Cc1ccccc1)C(=O)c1ccc(NC(=O)Cc2ccc(NC(=O)C3CCCN(S(=O)(=O)c4cccc([N+](=O)[O-])c4)C3)cc2)cc1 (stereo not drawn)	.	.	.	.	13µM	-
CN(C)c1ccc(/C=N\Nc2ccccn2)cc1	-	24	47	-	-	-
CC(=O)Nc1ccc(NC(=O)c2cc(-c3cccs3)on2)cc1	.	.	.	.	.	-
COc1ccc(-c2nc(-c3ccccn3)nc(N3CCN(C)CC3)c2C#N)cc1	?	-	-	?	-	?
CC1(C)C2CCC1(C)C(NC(=O)/C=C/c1ccccc1)C2 (stereo not drawn)	7.4µM	-	-	-	-	-
CCOC(=O)C1(CCCc2ccccc2)CCN(Cc2cn(CC)nc2C)CC1	?	-	-	-	11µM	?
COc1ccccc1-c1cc(=O)c2c(O)ccc([N+](=O)[O-])c2o1	12µM	-	-	10µM	-	-
SMILES	Pf growth 48h	Cycloheximide cs	Shiga toxin inh	Pf growth 96h	HCV inh	HCMV inh
CS(=O)(=O)Nc1cccc(-c2cnc3ccccc3n2)c1	-	37	85	-	-	-
CC(C)(CCC(=S)N1CCOCC1)c1ccccc1	.	.	.	.	-	?
O=C(COc1ccc2ccccc2c1)NC1CC(=O)N(c2ccccc2)C1 (stereo not drawn)	.	.	.	.	.	-
CN(C1=C(NC(=O)c2ccccc2)C(=O)c2ccccc2C1=O)C1CCS(=O)(=O)C1 (stereo not drawn)	4.7µM	39	75	5.2µM	?	-99
O=C(NC(=O)c1cccc(F)c1)Nc1nc(-c2ccc(F)cc2)cc(C(F)(F)F)n1	?	-	-	-	-	-
Cc1cccn2cc(CNc3ccccc3)nc12	-	51	68	-	-	-
O=[N+]([O-])c1cc(Cl)ccc1NCCNc1ncc(C(F)(F)F)cc1Cl	?	-	-	-	?	-
COc1ccc(CN2CCN(Cc3ccc4ccccc4c3)CC2)cc1OC	-	-	-	-	?	-65
